Experimental data taken from the supplement of paper PMC11577813, “Eurasian spruce bark beetle detects lanierone using a highly expressed specialist odorant receptor, present in several functional sensillum types” (BMC Biology, 2024).
± gives the standard deviation of the averaged measurements.

Tested on: (4S)-cis-verbenol A-neuron OSN class
Assay: net action potential response of A-neuron (blank-subtracted) (spikes/s (Hz)); higher = stronger excitation
Details: 10 µg on filter paper; neuron: A neuron (large spike amplitude)
Experimental: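 Single sensillum recordings from antennal olfactory sensilla of live adult Ips typographus. Each compound was 10 µg in paraffin oil on filter paper, delivered as a 0.5 s puff. Net response = spikes in the first 0.5 s of response minus the 0.5 s pre-stimulus count, doubled to give Hz, with blank response subtracted. Values are for the large-spike A-neuron class of each of seven sensillum types that co-house the lanierone B-neuron; N = 1-4 sensilla, averaged.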

Row | SMILES | net action potential response
1 | CCC/C=C/C=O [(E)-hex-2-enal] | 4 ± 10
2 | CC1=CCC2CC1C2(C)C (stereo not drawn) [(-)-α-Pinene] | -2.67 ± 3.1
3 | C=CC(=C)CCC=C(C)C [Myrcene] | 2 ± 4
4 | C=CC(=C)C[C@@H](O)CC(C)C (racemic) [(±)-Ipsenol] | 1.33 ± 4.2
5 | C[C@]12CCC[C@](C)(OC1)O2 (racemic) [(±)-Frontalin] | -2 ± 4
6 | C[C@H]1C(=O)C[C@H]2C[C@@H]1C2(C)C [(-)-Pinocamphone] | 2.67 ± 6.4
7 | CC(=O)OC/C=C(\C)CCC=C(C)C [Geranyl acetate] | -2.67 ± 4.2
8 | CC1=CCC2C(C1)C2(C)C (single isomer, unassigned; (+)) [(+)-3-Carene] | 3.33 ± 7
9 | C=CCc1ccc(OC)c(OC)c1 [Eugenol methyl ether] | -0.667 ± 8.1
10 | CC(=O)OCCC(C)C [3-Methylbutyl acetate] | -4 ± 4
11 | CCC/C=C\CO | 1.33 ± 4.2
12 | CC[C@H]1O[C@]2(C)CCC[C@H]1O2 (racemic) [(±)-exo-Brevicomin] | -3.33 ± 4.2
13 | COc1ccc(C)cc1OC [3,4-Dimethoxytoluene] | -2.67 ± 2.3
14 | CCc1ccc(O)c(OC)c1 [4-Ethylguaiacol] | 2 ± 6
